GLS inhibitor = inhibitors of human glutaminase (GLS) | O94925 | actives 0.21% (n = 410,000) | GLS enzymatic activity, qHTS titration | AID 624170 | Potency, µM (doses to about 45.5 µM), for inactives: top-dose activity change, negative = inhibition, hits mostly inhibitors; further: on the % scale 0 is the no-effect control and ±100 the full control effect
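Assay buffer: 45 mM KH2PO4 pH 8.2, 0.02% Tween-20. hKGA acts on L-glutamine (1 mM solution added); product glutamate is reported by an oxidase/peroxidase Amplex Red coupling, with fluorescence taken at baseline and 30 min.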
BAZ2B inh = inhibitors of human BAZ2B bromodomain; Q9UIF8; AlphaScreen BAZ2B-H3K14Ac peptide displacement; Potency, µM (titrated, usually from 114 µM), for the others: top-dose activity change, negative = inhibition, most hits filed as inhibitors; actives 4.4% (n = 360,000); AID 504333; further: on the % scale 0 is the no-effect control and ±100 the full control effect; nearly all actives have a fitted effect of over 60% in size
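BAZ2B 50 nM plus b-H3(5-23)K14Ac 50 nM, PBS pH 7.4/0.01% Tween-20, 30 min RT; compound added (max 110 uM), 30 min RT; streptavidin donor/Ni-chelate acceptor beads 10 ug/mL final, 20 min dark; AlphaScreen read.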
JMJD2A Tudor inh = JMJD2A Tudor domain (human) inhibition. AID 504339. Potency, µM (highest dose often 114 µM), without a hit: at the highest dose activity change, negative = inhibition, actives largely listed as inhibitors. AlphaScreen JMJD2A-Tudor / H3K4me3 peptide binding. actives 4.4% (n = 390,000); further: on the % scale 0 is the no-effect control and ±100 the full control effect; nearly all actives have a fitted effect of over 50% in size
G9a block = G9a (human) methyltransferase inhibition; Potency, µM (top dose mostly 102 µM), for the others: at the top dose activity, negative = inhibition, hits mostly inhibitors; G9a H3K9 monomethylation, AlphaScreen, 2 h; actives 8.8% (n = 350,000); Q96KQ7; further: on the % scale 0 is the no-effect control and ±100 the full control effect; nearly all actives have a fitted effect of over 75% in size
Target sequence (Q96KQ7 913-1193 limits assumed): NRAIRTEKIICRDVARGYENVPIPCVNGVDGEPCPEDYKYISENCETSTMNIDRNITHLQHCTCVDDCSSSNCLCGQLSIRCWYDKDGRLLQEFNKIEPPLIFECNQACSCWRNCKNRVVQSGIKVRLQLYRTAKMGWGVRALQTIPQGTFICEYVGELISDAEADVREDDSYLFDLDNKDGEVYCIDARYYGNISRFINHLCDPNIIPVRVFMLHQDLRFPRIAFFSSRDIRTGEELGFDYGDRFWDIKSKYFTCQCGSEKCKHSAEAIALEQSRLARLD
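Chemiluminescent proximity detection of H3K9 monomethylation, read after 10 min bead incubation in the dark. Reaction: 20 nM G9a, 500 nM biotin-H3K9 peptide, 20 uM SAM cofactor, 2 h, room temperature, following 15 min enzyme-compound preincubation.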
HP1b chromo inh = blocks HP1-beta chromodomain binding to methylated histone tails; AID 540317; AlphaScreen HP1-beta / biotin-H3K9me3 peptide binding; actives 0.56% (n = 390,000); Potency, µM (series often up to 114 µM), for inactives: top-dose activity change, negative = inhibition, most hits filed as inhibitors; further: nearly all actives have a fitted effect of over 70% in size
Target sequence (P83916 whole entry, looked up): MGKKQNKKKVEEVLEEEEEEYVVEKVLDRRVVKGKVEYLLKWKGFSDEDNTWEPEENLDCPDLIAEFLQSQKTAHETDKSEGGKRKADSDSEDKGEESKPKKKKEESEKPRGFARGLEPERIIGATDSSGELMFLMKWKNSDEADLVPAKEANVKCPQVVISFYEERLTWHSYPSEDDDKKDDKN
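HP1-beta protein (50 nM final) preincubated 30 min at room temperature with biotinylated H3(1-18)K9me3 peptide (50 nM) in PBS pH 7.4, 0.01% Tween-20, then compound added for 30 min. AlphaScreen streptavidin donor/nickel chelate acceptor beads (10 ug/mL final), 30 min dark, luminescence read.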
The depositor's hits bear a star; ! = not active in a repeat; [ ] = dose if it differs, or a comment. In the library only some 10% were active in any assay of this set; here they are far more common. The call rests on the fitted dose curve; in most records, active means well fitted curve in the direction sought with a large enough effect; inconclusive means small, poorly fitted or top-dose-only effect, or another doubt; inactive means no such curve, though single readings can be large; an effect the other way counts as inactive or inconclusive. Potency means the concentration at half of the fitted maximal effect.

Results for COc1ccc(-c2cc(=O)oc3cc(OCC(=O)NCc4ccccn4)ccc23)cc1 ?
GLS inhibitor: 3.9%; BAZ2B inh: -1.6%; JMJD2A Tudor inh: -14.3%; G9a block: 23.7%; HP1b chromo inh: 28.2%

Results for Cc1cc(C)cc(NC2=NCC(=O)N2Cc2ccccc2)c1 ?
GLS inhibitor: 10.5%; BAZ2B inh: -6.9%; JMJD2A Tudor inh: -30.1%; G9a block: 18.0%[12.7 µM]; HP1b chromo inh: 22.0%

What do the screens show for `O=C(CN1CC(c2ccccc2)CC1=O)OCc1ccccc1F` (stereo not given)?
GLS inhibitor: 0.7%; BAZ2B inh: 5.0%; JMJD2A Tudor inh: 5.0%; G9a block: -44.1%[12.7 µM]; HP1b chromo inh: 28.4%

Results for COc1ccc(N2CCN(C(=O)c3cccc4nc(C)oc34)CC2)cc1 ?
GLS inhibitor: -3.3%; BAZ2B inh: -16.0%; JMJD2A Tudor inh: -26.3%; G9a block: inconclusive; HP1b chromo inh: 0.9%

Results for N#Cc1cc(N)ccc1-n1cccc1 ?
GLS inhibitor: 1.7%; BAZ2B inh: -29.2%; JMJD2A Tudor inh: -29.2%; G9a block: inconclusive; HP1b chromo inh: 24.6%

Results for Cc1cnc(C(=O)O)cn1 ?
GLS inhibitor: 1.9%; G9a block: inconclusive

How did O=C(C=Cc1cccnc1)c1ccccc1 do in these assays?
GLS inhibitor: -1.2%; JMJD2A Tudor inh: -6.2%; HP1b chromo inh: 25.3%

Results for COc1ccc2c(-c3ccccc3)cc(N3CCOCC3)nc2c1 ?
GLS inhibitor: 0.8%; BAZ2B inh: 25.1µM*; JMJD2A Tudor inh: 1.26µM*; G9a block: 2.24µM*; HP1b chromo inh: 25.1µM*

Results for O=C(NCc1cccn1Cc1ccccc1)Nc1cccc(C(F)(F)F)c1 ?
GLS inhibitor: 3.6%; BAZ2B inh: -3.1%; JMJD2A Tudor inh: -21.3%; G9a block: 0.9%[59 µM]; HP1b chromo inh: 40.2%

What do the screens show for `CCNS(=O)(=O)c1ccc(NC(=O)c2ccc(Cn3cc([N+](=O)[O-])cn3)o2)cc1`?
GLS inhibitor: 13.7%; BAZ2B inh: 16.2%; JMJD2A Tudor inh: -9.7%; G9a block: 50.1µM*; HP1b chromo inh: 0.6%

How did COC(=O)C/C=C/[C@@H](C)[C@@H](/C=N/OC[C@H]1O[C@H](c2ccccc2)C=C[C@@H]1Oc1ccc(OC)cc1)NS(=O)(=O)c1ccc(C)cc1 do in these assays?
BAZ2B inh: -21.1%; G9a block: inconclusive

What do the screens show for `CC(=O)C1=C(C)NC(SCC(=O)c2ccccc2)=C(C#N)C1CC(C)C` (stereo not given)?
GLS inhibitor: -5.7%; BAZ2B inh: inconclusive; JMJD2A Tudor inh: 56.2µM*; G9a block: inconclusive; HP1b chromo inh: 43.9%

How did Oc1ccccc1N1CCN(c2ccc3ccccc3n2)CC1 do in these assays?
GLS inhibitor: 10µM*; BAZ2B inh: -7.4%; JMJD2A Tudor inh: -12.0%; G9a block: 4.2%; HP1b chromo inh: 9.9%

What do the screens show for `O=C(CCSc1ccccc1)Nc1nccs1`?
GLS inhibitor: -0.8%; BAZ2B inh: -20.7%; JMJD2A Tudor inh: -10.8%; G9a block: -3.8%[59 µM]; HP1b chromo inh: 11.5%

What do the screens show for `COc1cccc(C2C(C(=O)c3cccs3)=C(O)C(=O)N2CCN(C)C)c1OC` (stereo not given)?
GLS inhibitor: -0.5%; BAZ2B inh: 4.0%; JMJD2A Tudor inh: inconclusive; G9a block: -3.6%[59 µM]; HP1b chromo inh: -0.2%

What do the screens show for `CC1Cc2ccccc2N1Cc1cc(=O)c(OCC(=O)Nc2ccccc2)co1` (stereo not given)?
GLS inhibitor: 9.9%; BAZ2B inh: -38.8%; JMJD2A Tudor inh: -23.6%; G9a block: -43.6%; HP1b chromo inh: 4.8%

Results for C[C@H]1COC(=O)[C@@H](CC(=O)OC(C)(C)C)C/C=C\C[C@H](CC(=O)NCCO)C(=O)N1 ?
GLS inhibitor: -3.0%; JMJD2A Tudor inh: -0.7%; HP1b chromo inh: 41.1%

What do the screens show for `O=c1cc(CN2CCN(Cc3ccccc3)CC2)c2ccc(O)c(O)c2o1`?
GLS inhibitor: inconclusive; BAZ2B inh: 39.8µM*; JMJD2A Tudor inh: inconclusive; G9a block: 35.5µM*; HP1b chromo inh: 4.1%

What do the screens show for `COc1ccc(CCC(=O)OCC(=O)NCc2ccc3c(c2)OCO3)cc1`?
GLS inhibitor: -0.3%; BAZ2B inh: -0.2%; JMJD2A Tudor inh: -0.7%; G9a block: 0.5%[59 µM]; HP1b chromo inh: 29.7%

Results for CN1CCN(C(=O)CCN2C(=O)/C(=C\c3ccc(Cl)cc3Cl)SC2=S)CC1 ?
GLS inhibitor: -4.5%; BAZ2B inh: inconclusive; JMJD2A Tudor inh: 15.8µM*; HP1b chromo inh: inconclusive

What do the screens show for `COc1cc(NC(=S)N2CCN(c3ccccn3)CC2)c(OC)cc1Cl`?
GLS inhibitor: 7.5%; BAZ2B inh: -25.7%; JMJD2A Tudor inh: inconclusive; G9a block: 15.8µM*; HP1b chromo inh: -38.0%

How did CCCCCCCCOC(=O)/C=C/c1c(C)[nH]c(=O)[nH]c1=O do in these assays?
GLS inhibitor: 10.5%; BAZ2B inh: -6.4%; JMJD2A Tudor inh: -9.9%; G9a block: -39.6%[59 µM]; HP1b chromo inh: 6.5%

What do the screens show for `O=C(Cc1cc(=O)[nH]c(=O)[nH]1)NCCN1CCOCC1`?
GLS inhibitor: 1.3%; BAZ2B inh: 8.7%; JMJD2A Tudor inh: 2.1%; G9a block: inconclusive; HP1b chromo inh: 38.6%

Results for CCN(CC)c1ccc(CN(C(=O)c2ccco2)C2CCS(=O)(=O)C2)cc1 (stereo not given) ?
GLS inhibitor: 39.0%; BAZ2B inh: -36.0%; JMJD2A Tudor inh: -35.3%; G9a block: 44.7µM*; HP1b chromo inh: 3.5%

How did C=CC(=O)Nc1ccc(N(C)c2ccnc(Nc3ccc(N4CCN(C)CC4)cc3)n2)cc1 do in these assays?
GLS inhibitor: 43.0%; JMJD2A Tudor inh: 35.5µM*; HP1b chromo inh: inconclusive

Results for O=C(O)c1cc(-c2ccc(-c3c(-c4ccc5c(c4)OCO5)noc3-c3ccsc3)cc2)nc2ccccc12 ?
GLS inhibitor: 3.9%; BAZ2B inh: inconclusive; JMJD2A Tudor inh: 89.1µM*; G9a block: 56.2µM*; HP1b chromo inh: -1.8%

What do the screens show for `CCOc1ccc(/C=C2\SC(=S)N(CCC(=O)Nc3ccccc3C(=O)O)C2=O)cc1`?
GLS inhibitor: 10.0%; BAZ2B inh: inconclusive; JMJD2A Tudor inh: -23.9%; G9a block: 35.5µM*; HP1b chromo inh: 1.8%

What do the screens show for `Cc1ccccc1Nc1nnc(SCC(=O)c2ccc(O)cc2O)s1`?
GLS inhibitor: 34.9%; BAZ2B inh: -33.8%; JMJD2A Tudor inh: -33.6%; G9a block: 8.91µM*; HP1b chromo inh: -7.2%

What do the screens show for `CCOc1ccc2c(c1)nc(SCC(=O)c1cccs1)n2C`?
GLS inhibitor: -7.1%; BAZ2B inh: -7.6%; JMJD2A Tudor inh: 39.8µM*; G9a block: 25.1µM*; HP1b chromo inh: 10.4%
